# Laboratory results taken from PubChem BioAssay AID933 (National Center for Advancing Translational Sciences (NCATS), 2007).
# Records with an inconclusive call do not appear. A call without a number means that no potency is given here. Unmarked numbers belong to inactive results. Activity calls are given as the source filed them. Calls come from the whole dose curve; as a rule, active = well fitted activation curve with a large enough effect in the signal ratio, with a control signal flat; inconclusive = small, poorly fitted or top-dose-only effect, or a change in a side signal; inactive = flat fitted curve, though single readings scatter; the % refers to the signal ratio.
# Biological target: Thyrotropin receptor (Homo sapiens) (UniProt P16473)
# Sequence (P16473 whole entry, looked up): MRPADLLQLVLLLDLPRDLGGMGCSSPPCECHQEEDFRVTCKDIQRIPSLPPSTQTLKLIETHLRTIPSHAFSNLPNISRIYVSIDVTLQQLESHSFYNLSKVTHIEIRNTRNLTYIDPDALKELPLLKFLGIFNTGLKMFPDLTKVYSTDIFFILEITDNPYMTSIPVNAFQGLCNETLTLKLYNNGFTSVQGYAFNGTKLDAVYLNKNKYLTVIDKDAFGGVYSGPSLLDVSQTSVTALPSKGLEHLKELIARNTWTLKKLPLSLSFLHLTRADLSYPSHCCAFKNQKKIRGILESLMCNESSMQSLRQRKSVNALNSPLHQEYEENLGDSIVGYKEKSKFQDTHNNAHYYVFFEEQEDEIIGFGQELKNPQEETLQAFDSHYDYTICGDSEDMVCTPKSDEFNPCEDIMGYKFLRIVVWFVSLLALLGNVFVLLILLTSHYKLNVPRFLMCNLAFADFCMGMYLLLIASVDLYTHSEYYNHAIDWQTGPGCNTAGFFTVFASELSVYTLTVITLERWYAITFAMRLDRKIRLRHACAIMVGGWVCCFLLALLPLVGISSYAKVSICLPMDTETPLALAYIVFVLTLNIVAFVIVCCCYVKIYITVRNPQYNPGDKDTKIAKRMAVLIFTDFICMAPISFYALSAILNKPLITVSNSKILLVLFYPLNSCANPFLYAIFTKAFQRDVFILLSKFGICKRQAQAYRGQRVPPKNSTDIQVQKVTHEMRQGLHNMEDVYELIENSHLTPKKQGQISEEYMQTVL
# Experiment: Secondary Concentration-Response Assay for Agonists of the Thyroid Stimulating Hormone Receptor: HTRF Activity Detection;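 for activation: HEK 293 cells stably expressing human TSHR with RO 20-1724 phosphodiesterase inhibitor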
# Details: HEK293-TSHR cells, cAMP HTRF ratio, 30 min; series mostly up to 91.7 µM
# Procedure, shortened: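 Orthogonal confirmation in a separate TSHR-transfected HEK 293 line: cells in medium with 10 % FCS and 100 uM RO 20-1724 got compound for 30 min at room temperature. cAMP was measured by HTRF (d2-cAMP/anti-cAMP antibody), 615/660 nm emission.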
# Potency is the fitted concentration of half-maximal effect.
Compound,Potency,activation
COc1ccc2c(c1OC)C(=O)N1c3ccccc3C(=O)N(c3ccccc3F)C21 (stereo not given),inactive,–
CCN(CC)CCN1C(=O)c2ccccc2NC1c1ccc(N(C)C)cc1 (stereo not given),inactive,–
O=C(c1cc(-c2cccs2)on1)N1CCCc2ccccc21,–,0.238% [at 0.00035 µM]
O=C1c2ccccc2NC(c2ccc(F)cc2)N1Cc1ccco1 (stereo not given),inactive,–
CCCN1C(=O)c2ccccc2NC1c1ccc(OC)c(COc2ccc([N+](=O)[O-])cc2)c1 (stereo not given),inactive,–
COc1ccc(C2Nc3ccccc3C(=O)N2c2ccc(F)cc2)cc1Cn1nnc2ccccc21 (stereo not given),inactive,–
COCCNC(=O)C(c1ccccc1)N(Cc1cccs1)C(=O)Cn1nnc2ccccc21 (stereo not given),–,-0.712% [at 0.00035 µM]
COc1cc(OC)c(C(=O)N(Cc2ccco2)Cc2cccs2)cc1OC,inactive,–
CCOC(=O)c1ccccc1OCc1cc(C2Nc3ccccc3C(=O)N2c2cccc3ccccc23)ccc1OC (stereo not given),inactive,–
CC1(C)c2ccccc2N2CCC(=O)NC21/C=C/c1ccco1 (stereo not given),–,0.369% [at 0.00035 µM]
COc1ccc(C2Nc3ccccc3C(=O)N2Cc2ccccc2)cc1COc1ccc(Cl)cc1 (stereo not given),inactive,–
COc1ccc(C(=O)N(Cc2ccccc2)Cc2ccco2)c(O)c1,15.8 µM (active),–
CCCN1C(=O)c2ccccc2NC1c1ccc(OC)cc1OC (stereo not given),inactive,–
COc1ccc(C2Nc3ccccc3C(=O)N2Cc2ccco2)cc1COc1ccccc1F (stereo not given),inactive,–
COc1ccc(C2NC(=O)c3ccccc3N2)cc1COc1ccc(NC(C)=O)cc1 (stereo not given),inactive,–
